The text below walks through data of PubChem BioAssay (NCI).

Common to all, as to test: NCI-60 one-dose screen, 48 h (100 = growth as untreated, 0 = no growth, -100 = all killed)
What all share (conditions): 10 µM unless noted

Assay [1] has as its system SK-MEL-2 melanoma.
Assay [2] concerns EKVX NSCLC.
For assay [3], the system named is SN12C renal.
Assay [4] concerns UO-31 renal.
Assay [5] has as its system TK-10 renal.
The test system of assay [6] is ACHN renal.
Assay [7] concerns A498 renal.
Assay [8] concerns CCRF-CEM leukemia.
Assay [9] has as its system MOLT-4 leukemia.
In assay [10] the test system is SR leukemia.
Assay [11] has as its system RPMI-8226 leukemia.
The subject of assay [12] is OVCAR-8 ovarian.
Assay [13] relates to OVCAR-5 ovarian.
Assay [14] concerns OVCAR-4 ovarian.
For assay [15], the system named is SK-OV-3 ovarian.
The test system of assay [16] is OVCAR-3 ovarian.
The subject of assay [17] is HS 578T breast.
For assay [18], the system named is NCI/ADR-RES ovarian.
In assay [19] the test system is IGROV1 ovarian.

The panel holds about 83,000 compounds, 20% with a hit somewhere; the sample as a whole holds those more often.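 Note: values are percent growth. 100 is the growth of untreated cells, values between 100 and 0 indicate rising inhibition; between -100 and 0 indicates cell death.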 Values without a mark were called inactive. Active and inactive are the calls of the source. Rule for the calls: active = growth percent below 10; inactive = the rest.

Consider `c1cncc(-c2nc3ccccc3[nH]2)c1`, for which the growth is 106% in assay [1]; 120% in assay [2]; 89.8% in assay [3]; 82.3% in assay [4]; 148% in assay [5]; 91% in assay [6]. In addition, the growth is 84.4% in assay [7]; 110% in [8]; 97.4% in [9]; 90.6% in [10]; 75.3% in assay [11]; 98.4% in assay [12]. In addition, the growth in assay [13] is 86.5%; in assay [14], 104%; in [15] it was 95.3%; in assay [16], 98.6%; in assay [17], 78.4%; in assay [18] it was 96.1%.
Regarding `COc1ccccc1N1CCN(CC(O)COc2c(Br)c(Br)c(Br)c3c2OC(C)(C)C3)CC1` (stereo not drawn), the growth in assay [1] was 60.5%; in assay [2] it was 117%; in assay [3] it was 65.8%; in assay [4], 13.2%; in [5] it was 40.5%; in assay [6] it was 56.1%. In addition, the growth in assay [7] is 55.9%; in assay [8], -54.6% (active); in assay [9] it was -36.7% (active); in assay [10] it was -50.4% (active); in [11], 1.1% (active); in assay [12], 62.2%. In addition, the growth was 61.2% in assay [13]; 30.4% in assay [14]; 84.2% in assay [15]; -19.7% (active) in assay [19]; 67.3% in [17]; 45.7% in assay [18].
For `CC(C)(C)NCC(O)COc1c(Br)c(Br)c(Br)c2c1OC(C)(C)C2` (stereo not drawn), the growth in assay [1] was -71.9% (active); in assay [2] it was 50.1%; in assay [3] it was 33.2%; in assay [4], -81.8% (active); in assay [5] it was -77.8% (active); in assay [6], -60.1% (active). Further, the growth in assay [7] was -6.49% (active); in [8], -62.5% (active); in assay [9], -56.1% (active); in assay [10] it was -61.6% (active); in assay [11], -72.8% (active); in assay [12] it was -54.8% (active). The growth in assay [13] was -73.2% (active); in assay [14] it was 15.3%; in assay [15], 92.1%; in assay [19], -84.2% (active); in assay [17], -64.8% (active); in assay [18], -15.9% (active).
As to `Nn1c(SCC(=O)Nc2cc(Cl)c(Cl)cc2Cl)nnc1-c1cc(F)c(Cl)cc1Cl`, the growth in assay [1] was 87.3%; in assay [2], 66.5%; in assay [3] it was 151%; in [4], 65.2%; in assay [5] it was 123%; in [6], 210%. Moreover, the growth was 115% in assay [7]; 125% in assay [8]; 84.8% in assay [9]; 99.5% in assay [10]; 132% in assay [11]; 97.5% in [12]. Also, the growth in [13] is 108%; in assay [14], 120%; in assay [15] it was 105%; in assay [19] it was 55.2%; in assay [17], 103%; in assay [18] it was 99.7%.
Turning to `O=C(Nc1cccc([N+](=O)[O-])c1)c1ccc2ccccc2c1O`, the growth in [1] is 44.1%; in [2], 51.9%; in [3] it was 50.5%; in assay [4] it was 49.8%; in assay [5], 91.5%; in assay [6], 77.6%. In addition, the growth in assay [7] was 41.9%; in [8], 39.2%; in [9] it was 66.7%; in assay [10], 92.2%; in assay [11] it was -7.69% (active); in assay [12], 80%. In addition, the growth was 64.2% in assay [13]; 44.5% in assay [14]; 74.6% in [15]; 36.9% in assay [16]; 69.7% in [17]; 53.1% in assay [18].
As to `CC(=O)N[C@@H](CNC(=O)c1cc(NC(=O)c2cc(NC(=O)c3cc(NC(=O)c4nccn4C)cn3C)cn2C)cn1C)CC(=O)Nc1cn(C)c(C(=O)Nc2cc(C(=O)Nc3cc(C(=O)Nc4cc(C(=O)NCCCN(C)CCCNC(=O)c5cccc(C(=O)O)c5)n(C)c4)n(C)c3)n(C)c2)n1`, the growth in assay [1] is 89.4%; in assay [2], 102%; in [3], 100%; in [4], 77.1%; in [5], 93.1%; in assay [6] it was 75.1%. The growth in [7] was 92.9%; in assay [8], 103%; in [9], 120%; in assay [10], 77.2%; in assay [11], 105%; in [12], 96%. The growth in [13] was 121%; in assay [14], 64%; in assay [15] it was 115%; in [19] it was 113%; in assay [18] it was 87.4%.
As for `COc1ccc(C2=NN(C(=O)COc3ccc(Cl)cc3)C(O)(c3cc(F)c(Cl)cc3Cl)C2)cc1` (stereo not drawn), the growth in assay [1] was 99.2%; in assay [2], 80.5%; in assay [3], 119%; in [4], 74.7%; in assay [5], 89.5%; in assay [6], 104%. The growth in assay [7] was 95.3%; in assay [8], 7.54% (active); in assay [9], 77.3%; in [10], 17%; in [11] it was 80.9%; in assay [12], 91%. Also, the growth was 96.6% in assay [13]; 98.8% in [14]; 94.6% in assay [15]; 60.4% in assay [19]; 102% in [17]; 99% in [18].
`Nc1nc(Cl)cc(NCc2ccc(CNc3cc(Cl)nc(N)n3)cc2)n1`: the growth in [1] is 74.1%; in assay [2], 70.4%; in assay [3] it was 106%; in assay [4], 84.3%; in [5], 124%; in assay [6], 92.7%. Also, the growth in assay [7] was 73.7%; in assay [8], 107%; in [9], 70.7%; in assay [10], 139%; in assay [11] it was 103%; in [12], 89.6%. Moreover, the growth was 82.5% in assay [13]; 59.7% in assay [14]; 92.5% in [15]; -31% (active) in assay [19]; 100% in assay [17]; 103% in assay [18].
